Measurements: PubChem BioAssay (NCI)
This is part of a sample that, as a whole, favours compounds with a hit. Of some 79,000 tested, about 15% had one in any assay. Rule as the data show it: active = growth inhibition above about 70%; inactive = the rest.

How the values were obtained:
[1] = NCI Yeast Anticancer Drug Screen. Data for the rad50 strain (AID 155);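 also: 0% = growth of vehicle-only cultures of the same strain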; settings: S. cerevisiae rad50 strain growth inhibition; at 50.0 µM; active compounds read high
Method in brief: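 Vehicle-treated cultures provide the reference for the growth inhibition reported for compound-exposed, repair-deficient yeast.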

[2] = NCI Yeast Anticancer Drug Screen. Data for the mec2-1 strain (AID 157); settings: S. cerevisiae mec2-1 strain, at 50.0 µM, active compounds read high
Method in brief: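 Yeast mec2-1 mutant treated with compound. Readout: growth inhibition vs vehicle controls.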

[3] = NCI Yeast Anticancer Drug Screen. Data for the sgs1 mgt1 strain (AID 161);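 also: 0% = growth of cultures given vehicle only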; settings: S. cerevisiae sgs1 mgt1 strain, at 50.0 µM, active compounds read high
Method in brief: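 Mutant yeast exposed to compound; growth scored against vehicle-only wells.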

[4] = NCI Yeast Anticancer Drug Screen. Data for the cln2 rad14 strain (AID 165);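 also: 0% = growth equal to vehicle treated cultures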; settings: S. cerevisiae cln2 rad14 strain, at 50.0 µM, active compounds read high
Method in brief: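 cln2 rad14 yeast strain; compound exposure; growth inhibition read vs vehicle controls.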

[5] = NCI Yeast Anticancer Drug Screen. Data for the bub3 strain (AID 167); settings: S. cerevisiae bub3 mutant strain, at 50.0 µM, active compounds read high
Method in brief: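 Mutant yeast screening strain plus compound; vehicle-treated cultures serve as the 0% inhibition reference.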

[6] = NCI Yeast Anticancer Drug Screen. Data for the mlh1 rad18 strain (AID 175); settings: S. cerevisiae mlh1 rad18 strain growth inhibition; at 50.0 µM; active compounds read high
Method in brief: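 Yeast w/ defined DNA-repair lesions; compound exposure; growth vs vehicle controls → % inhibition.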

Measured: growth inhibition

CCOC(=O)/C=C1\CCC(C)n2c1nccc2=O (centres undefined)
inactive: [1] -14.1% | [2] 4.8% | [3] -6% | [4] -7.5% | [5] 14.5% | [6] 14.3%

CC1CCC(=O)N1c1ccc(N)cc1 (centres undefined)
inactive: [1] -19% | [2] -15.5% | [3] -15.2% | [4] 11.2% | [5] -23.3% | [6] 10.1%

CCCCN1C[C@H](OC(=O)CCC)[C@@H](OC(=O)CCC)[C@H](OC(=O)CCC)[C@H]1COC(=O)CCC
inactive: [1] -18.4% | [2] -15.7% | [3] -11% | [4] -5.3% | [5] -23.9% | [6] -15.7%

Nc1nnc(-c2ccc(Nc3nc4ccccc4[nH]3)c([N+](=O)[O-])c2)s1
inactive: [1] 7% | [2] 1.4% | [3] 27.7% | [4] 15.3% | [5] 3.15% | [6] 14.1%

CCCCCCCCCCOc1ccc(C=NC/C=C/c2ccc(CC)cc2)cc1
inactive: [1] -19.4% | [2] -13.8% | [3] -13.7% | [4] -50.8% | [5] -1.2% | [6] -23.4%

CCOC(=O)c1ccc(Nc2nc3ccccc3o2)cc1
inactive: [1] 5% | [2] -7.6% | [3] 9.05% | [4] -14.2% | [5] -0.95% | [6] 1.7%

Nc1nc2c(nc(Br)n2C2OC(CO)C(O)C2O)c(=O)[nH]1 (centres undefined)
inactive: [1] -2.05% | [2] -1.6% | [3] 0.95% | [4] -8.4% | [5] 1.8% | [6] -9.65%

COc1ccccc1NC(=O)NCCCCCCNC(=O)Nc1ccccc1OC
inactive: [1] -25.6% | [2] -2.55% | [3] 2.1% | [4] -39.9% | [5] 0.85% | [6] 13.4%

O=C(c1ccc(F)cc1)c1cccc(C(=O)c2ccc(F)cc2)n1
inactive: [1] -16.8% | [2] -24% | [3] -29.9% | [4] 8.15% | [5] -3.4% | [6] -36.1%

Cc1nn(C(=O)c2ccccc2O)c2c1C(c1ccc(O)cc1)SC(N)=N2 (centres undefined)
inactive: [1] 16.1% | [2] 1.95% | [3] 29.4% | [4] 1.65% | [5] 43.6% | [6] 6.65%

O=C1OCC(c2ccccc2)(c2ccccc2)C(=O)N1O
inactive: [1] 18.4% | [2] -2.1% | [3] 3.95% | [4] 13.2% | [5] 5.65% | [6] 16.5%

O=C(O)CCc1cccc2ccccc12
inactive: [1] 30.1% | [2] 10.8% | [3] 32.7% | [4] 14.4% | [5] 3.35% | [6] 35.3%

C/C(=C\c1ccccc1)C(O)C(=O)c1nc2ccc([N+](=O)[O-])cc2[nH]c1=O (centres undefined)
inactive: [1] -5.55% | [2] -33.1% | [3] -11.4% | [4] 21.4% | [5] -26.4% | [6] 14.5%

Cc1ccc(S(=O)(=O)N/N=C/c2cc([N+](=O)[O-])ccc2O)cc1
inactive: [1] 5% | [2] 3.4% | [3] 10.1% | [4] 14.8% | [5] 9.5% | [6] 28.9%

O=C(O)C1=CN=C(C(=O)O)NN1
inactive: [1] -24.4% | [2] -23.2% | [3] -28.8% | [4] 19.5% | [5] -4.15% | [6] -34.5%

Cc1ccc(Nc2ccc(O)c3c2C(=O)c2ccccc2C3=O)cc1
inactive: [1] -17.9% | [2] -3.6% | [3] 5.45% | [4] -29.6% | [5] 16.1% | [6] 15.5%

COC(OC)C1OC(C)(C)OC1C(OS(=O)(=O)c1ccc(C)cc1)C1COC(C)(C)O1 (centres undefined)
inactive: [1] -14.7% | [2] -7.8% | [3] 6.45% | [4] 1.95% | [5] 1.6% | [6] 12.7%

CC(C)(C)CC(C)(C(=O)O)C(C)(C)C (centres undefined)
inactive: [1] 4% | [2] 9.25% | [3] -3.25% | [4] -12.6% | [5] 3.15% | [6] 14.7%

OCC(O)C(O)C(O)C(Sc1ccccc1)Sc1ccccc1 (centres undefined)
inactive: [1] 7.15% | [2] 11.8% | [3] 7.4% | [4] 8.3% | [5] -7.25% | [6] 16.8%
